Compound activity (PubChem)
Hits are enriched below; roughly 9.2% of the tested compounds scored in any of these assays.
ELG1 genotoxic: genotoxicity induction in ELG1-luciferase HEK293T cells; HEK293T ELG1-luciferase reporter, luminescence, 16 h; Potency, µM (titrated, usually from 46 µM), usual class: activators; hit rate 1.3% among 330,000; AID 504466; also: nearly all actives have a fitted effect of over 60% in size
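Cells (2,000/well) expressing the ELG1-luciferase fusion are dosed by pin tool and kept 16 hr at 37 °C, 5% CO2. Signal comes from ONE-Glo luciferase reagent after 30 min at room temperature.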
SMN2 splice up: SMN2 splice variant enhancement; HEK293 SMN2-luciferase splicing reporter, luminescence, 30-36 h; Potency, µM (doses to about 46.1 µM), most hits filed as activators; hit rate 2.8% among 210,000; AID 1458; also: nearly all actives have a fitted effect of over 55% in size
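HEK293 cells carry an SMN2 […]–luciferase reporter in which exon 7 inclusion puts luciferase in frame. Cells were plated 10-12 h before compound addition, then incubated 30-36 h at 37C. ONE-Glo luminescence was read; sodium butyrate at 4.5 mM final served as control.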
Rab9 prom act: Rab9 promoter activation | hit rate 2.8% among 320,000 | Potency, µM (top dose mostly 9.22 µM), hits mostly activators | Huh7 Rab9 promoter-luciferase reporter, luminescence, 24 h; also: nearly all actives have a fitted effect of over 60% in size
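Luminescence from Amplite-detected luciferase (10 minutes, ambient) reports Rab9 promoter activation. Before that, stable Rab9-luciferase Huh7 cells (1500/well, reduced-serum OP-MEM I plus 10% FBS) were exposed to compound for 24 hours at 37C.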
ELG1 DNA repair: inhibitors of ELG1-dependent DNA repair in HEK293T cells | hit rate 2.3% among 330,000 | HEK293T ELG1-luciferase reporter, luminescence, 16 h; DNA damage induced by 5-fluorouridine | Potency, µM (titrated, usually from 46.1 µM), actives largely listed as inhibitors; also: nearly all actives have a fitted effect of over 55% in size
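In this reporter screen, reduction of luminescence relative to DMSO vehicle indicated activity. Compounds and 5-fluorouridine were added together to 2,000 cells per well, incubated for 16 hr at 37 °C, then developed with ONE-Glo.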
NPC1 prom act: NPC1 promoter activation. Huh7 NPC1 promoter luciferase reporter, 24 h. Potency, µM (titrated, usually from 9.22 µM), usual class: activators. hit rate 2.4% among 320,000. AID 485313; also: nearly all actives have a fitted effect of over 60% in size
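Luciferase expression driven by the NPC1 promoter was measured in stably transfected Huh7 cells after a 24 h compound incubation, using a luciferase reagent and a luminescence read.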
FLuc modulator: firefly luciferase modulation, counter-screen for miR-21 project | hit rate 6.9% among 360,000 | Potency, µM (doses to about 57.5 µM), actives largely listed as inhibitors | P08659 | purified FLuc, Km substrates, luminescence inhibition; also: nearly all actives have a fitted effect of over 55% in size
Target sequence (P08659 whole entry, looked up): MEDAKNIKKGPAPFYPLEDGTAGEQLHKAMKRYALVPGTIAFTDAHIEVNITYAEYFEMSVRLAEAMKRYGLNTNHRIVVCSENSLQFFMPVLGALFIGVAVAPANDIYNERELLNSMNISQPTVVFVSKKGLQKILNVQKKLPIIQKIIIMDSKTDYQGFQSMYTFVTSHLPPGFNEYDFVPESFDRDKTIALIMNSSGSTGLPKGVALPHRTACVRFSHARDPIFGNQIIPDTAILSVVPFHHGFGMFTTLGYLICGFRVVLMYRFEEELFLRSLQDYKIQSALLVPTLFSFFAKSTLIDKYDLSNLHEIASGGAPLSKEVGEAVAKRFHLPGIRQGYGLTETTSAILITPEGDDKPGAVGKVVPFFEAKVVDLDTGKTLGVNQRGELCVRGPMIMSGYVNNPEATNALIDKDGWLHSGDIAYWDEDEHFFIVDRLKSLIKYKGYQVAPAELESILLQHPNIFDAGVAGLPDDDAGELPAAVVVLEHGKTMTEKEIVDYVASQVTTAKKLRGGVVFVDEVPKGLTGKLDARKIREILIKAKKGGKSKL
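Purified P. pyralis luciferase, 10 nM final, with Km-level 10 uM D-luciferin and 10 uM ATP in 50 mM Tris acetate pH 7.5, 10 mM Mg acetate, 0.01% Tween-20, 0.05% BSA; 6-point qHTS titration about 60 µM downward; luminescence read.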
Large screens that a line does not name were inactive. Calls follow the shape of the dose curve; as a rule, active = well fitted curve in the direction sought with a large enough effect; inconclusive = small, poorly fitted or top-dose-only effect, or another doubt; inactive = no such curve, though single readings can be large; an effect the other way counts as inactive or inconclusive.

CCOc1ccc(C(=O)NCCc2ccccc2)cc1	ELG1 genotoxic 0.58µM, SMN2 splice up 3.5µM, Rab9 prom act 0.32µM, ELG1 DNA repair inconclusive, NPC1 prom act 0.4µM, FLuc modulator 1.1µM
Cc1c(CC(=O)O)c(=O)oc2cc3oc4c(c3cc12)CCCC4	FLuc modulator 26.9µM (no result: SMN2 splice up)
O=C(C1CCN(S(=O)(=O)c2ccc(Cl)cc2)CC1)N1CCCC1	none (no result: SMN2 splice up)
O=C(Cc1cn(-c2ccccc2)nc1-c1ccccc1)N1CCCCC1	none (no result: SMN2 splice up)
Nc1n[nH]c(N)c1N=Nc1ccc(Cl)cc1	ELG1 genotoxic inconclusive, ELG1 DNA repair inconclusive, FLuc modulator 15µM
CSCC[C@@H](C(=O)Nc1cccc(F)c1)N1Cc2ccccc2C1=O	none (no result: ELG1 genotoxic, Rab9 prom act, ELG1 DNA repair, NPC1 prom act)
O=C(COC(=O)c1cc(Cl)ccc1O)c1ccc2c(c1)OCO2	ELG1 DNA repair inconclusive, NPC1 prom act inconclusive, FLuc modulator 1.9µM (no result: SMN2 splice up)
O=C(NCc1ccncc1)C(=O)NC1CC1	none
c1cnc(SCCOc2cccc3ccccc23)nc1	ELG1 genotoxic 11.6µM, Rab9 prom act 2.24µM, ELG1 DNA repair inconclusive, NPC1 prom act inconclusive, FLuc modulator 7.57µM
COc1ccccc1C(=O)NCCC(=O)Nc1nc2ccccc2[nH]1	ELG1 genotoxic 23.1µM, ELG1 DNA repair inconclusive (no result: SMN2 splice up)
CCCCc1nn2c(=O)cc(COC(=O)c3ccc(NC(=O)CCc4ccccc4)cc3)nc2s1	none (no result: ELG1 genotoxic, SMN2 splice up, Rab9 prom act, ELG1 DNA repair, NPC1 prom act)
Nc1ncnc(NCc2ccc(F)cc2)c1[N+](=O)[O-]	ELG1 DNA repair 8.2µM
Cc1ccc(/C=C2/C(=O)N=C(N)N2C)s1	none
CCOC(=O)/C(=C/c1ccc(N2CCC(c3ccccc3)=N2)cc1)C(C)=O	ELG1 genotoxic 21µM, Rab9 prom act inconclusive, ELG1 DNA repair inconclusive, NPC1 prom act inconclusive
CCOc1ccc(-c2ccc(NS(=O)(=O)c3cc(C)ccc3OC)cc2)nn1	none (no result: ELG1 genotoxic, SMN2 splice up, Rab9 prom act, ELG1 DNA repair, NPC1 prom act)
CCOC(=O)c1ccc(Nc2c(-c3ccc(N(C)C)cc3)nc3nc[nH]n23)cc1	none (no result: ELG1 genotoxic, SMN2 splice up, Rab9 prom act, ELG1 DNA repair, NPC1 prom act)
COc1cc(/C=C/c2ccc3cccc(O)c3n2)cc(OC)c1OC	ELG1 genotoxic inconclusive, ELG1 DNA repair inconclusive, FLuc modulator inconclusive (no result: SMN2 splice up)
CCCOc1ccc(C(CC(=O)O)NC(=O)c2sc3ccccc3c2Cl)cc1 (configuration not stated)	ELG1 DNA repair inconclusive, FLuc modulator 15µM (no result: SMN2 splice up)
CC(=O)Nc1cccc(C(=O)/C=C/c2ccc(C)cc2)c1	FLuc modulator 4.8µM
CN(C(=O)c1cccs1)C1(C)CCS(=O)(=O)C1 (configuration not stated)	none (no result: SMN2 splice up)
Cc1ccc(N2C(=O)c3oc4cc(C)c(C)cc4c(=O)c3C2c2cccc(O)c2)nc1 (configuration not stated)	none (no result: ELG1 genotoxic, Rab9 prom act, ELG1 DNA repair, NPC1 prom act)
O=C(NC1CC(=O)N(c2ccc(F)cc2)C1)c1ccc2c(c1)OCO2 (configuration not stated)	none (no result: ELG1 genotoxic, SMN2 splice up, Rab9 prom act, ELG1 DNA repair, NPC1 prom act)
Cc1ccc(-n2ncc3c(NCc4cccnc4)ncnc32)cc1C	ELG1 genotoxic 9.2µM, Rab9 prom act inconclusive, ELG1 DNA repair inconclusive, NPC1 prom act 2.2µM, FLuc modulator 4.8µM (no result: SMN2 splice up)
CCOc1ccccc1C(=O)NC1(C(F)(F)F)C(=O)Nc2c1c(=O)[nH]c(=O)n2-c1ccccc1 (configuration not stated)	FLuc modulator inconclusive (no result: ELG1 genotoxic, Rab9 prom act, ELG1 DNA repair, NPC1 prom act)
Cc1ccc(-c2cc(C(=O)OCC(=O)N(C)C3CCS(=O)(=O)C3)c3ccccc3n2)o1 (configuration not stated)	ELG1 DNA repair inconclusive, FLuc modulator inconclusive
CCc1ccc(NC(=O)Nc2ccon2)cc1	ELG1 genotoxic inconclusive, Rab9 prom act 2.51µM, ELG1 DNA repair inconclusive, NPC1 prom act 2.24µM, FLuc modulator 7.57µM (no result: SMN2 splice up)
O=C(Nc1ccc(Cl)cc1)N(Cc1nc2ccccc2c(=O)[nH]1)Cc1cccs1	ELG1 DNA repair 18µM
Cc1nn(-c2ccc(N3CCCCC3)nn2)c(C)c1CCC(=O)Nc1ccccc1F	Rab9 prom act inconclusive, ELG1 DNA repair inconclusive, NPC1 prom act inconclusive, FLuc modulator 19µM (no result: SMN2 splice up)
Cc1ccc2cc(NC(=O)c3ccccc3C)ccc2n1	ELG1 genotoxic inconclusive, Rab9 prom act 3.5µM, ELG1 DNA repair inconclusive, NPC1 prom act 2.8µM, FLuc modulator 5.4µM (no result: SMN2 splice up)
CCOC(=O)c1ccc(NC2=CC(=O)C(=O)c3ccccc32)cc1	SMN2 splice up inconclusive
CC(C)Oc1ccc(C(=O)NC2CCCCC2)cc1	ELG1 genotoxic 18µM, SMN2 splice up inconclusive, Rab9 prom act 4µM, ELG1 DNA repair inconclusive, NPC1 prom act 2.8µM, FLuc modulator 11µM
